Experimental data as given in PubChem BioAssay AID687021 (Broad Institute, 2013).
Calls of active or inactive are those of the source.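 The calls were made as follows: active = compounds lowering luciferase light whose fitted half-effect concentration is at most twice the top tested dose; inconclusive = flat curve with 30 to 70% inhibition, or poor fit; inactive = the rest.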

Test: luciferase signal loss, tTA control fusion, HeLa F-luc tTA cells, dry powder, counter-screen for HIV Env fusion inhibitor project, dose response (AID 687021)
Settings: luciferase luminescence counterscreen; series mostly up to 35 µM
For Clc1ccc2c(c1)C(C1=NCCN1)c1ccccc1CS2 (configuration not stated), the outcome was “inactive”. With COc1ccc(-c2cc(C(=O)NNC(=S)NC(=O)c3c(-c4ccccc4)noc3C)[nH]n2)cc1 the outcome was “inactive”. With Cc1ccc(C)n1-c1ccc(C(=O)O)c(O)c1 the outcome was “inactive”. In the case of CCCC#Cc1ccc2c(c1)O[C@@H](CN(C)S(=O)(=O)c1cccc(F)c1)[C@@H](C)CN([C@H](C)CO)S2(=O)=O, the outcome is reported as “inactive”. In the case of CCOc1ccc(S(=O)(=O)NCc2ccccc2)cc1, the outcome is reported as “inactive”. For O=C(CCCn1c(=S)[nH]c2cc3c(cc2c1=O)OCO3)N1CCN(c2ccc(Cl)cc2)CC1, the outcome was “inactive”. With Cc1noc(C)c1S(=O)(=O)Nc1cccc2c1O[C@H](CN(C)Cc1ccc(C(F)(F)F)cc1)[C@H](C)CN([C@H](C)CO)C2=O the outcome was “inactive”. With CC(C)(C)c1ccc(-c2noc(CCC(=O)NCC3CCCO3)n2)cc1 (configuration not stated) the outcome was “inactive”. With COc1ccc(-c2nn(C)c(=O)c3ccccc23)cc1NC(=O)Cn1nc(C)c2ccccc2c1=O the outcome was “inactive”. In the case of Cc1noc(C)c1S(=O)(=O)Nc1cccc2c1O[C@@H](CN(C)Cc1ccc(C(F)(F)F)cc1)[C@@H](C)CN([C@@H](C)CO)C2=O, the outcome is reported as “inactive”. For CCOc1ccc(S(=O)(=O)NCc2ccccn2)cc1, the outcome was “inactive”. With CCOc1ccc(S(=O)(=O)NC(C)c2ccncc2)cc1 (configuration not stated) the outcome was “inactive”. With CCOc1ccc(OCC)c(S(=O)(=O)NCc2ccncc2)c1 the outcome was “inactive”. For C[C@@H]1CN([C@H](C)CO)C(=O)c2cccc(NS(=O)(=O)c3ccc(Cl)cc3)c2O[C@@H]1CN(C)Cc1ccc(Cl)c(Cl)c1, the outcome was “inactive”. With CCCn1nc(C(=O)Nc2ccc3nc(N4CCOCC4)sc3c2)ccc1=O the outcome was “inactive”. For COc1ccc2c(c1)[nH]c1c(N3CCN(Cc4ccc5c(c4)OCO5)CC3)ncnc12, the outcome was “inactive”. With CCCNC(=O)N1[C@H](C#N)[C@H](c2ccc(-c3cccnc3)cc2)[C@@H]1CO the outcome was “inactive”. With CCOc1ccc(S(=O)(=O)NCc2ccncc2)cc1Cl the outcome was “inactive”. In the case of Cc1ccc2c(CN3CCN(S(=O)(=O)c4ccc5c(c4)OCCO5)CC3)cc(=O)oc2c1C, the outcome is reported as “inactive”. In the case of CCCOc1ccc(S(=O)(=O)NCc2ccncc2)c2ccccc12, the outcome is reported as “inactive”. For COC(=O)COc1ccc(S(=O)(=O)NCc2ccncc2)cc1, the outcome was “inactive”. In the case of Cn1c(C(=O)N2CCN(c3nc4ccccc4s3)CC2)cc2sccc21, the outcome is reported as “inactive”.
